# Results taken from ChEMBL document CHEMBL3988442, “University of Dundee, Small-Polar-MMV Screening Library” (2021).
# Screen size: about 66,000 compounds; about 960 (1.5%) showed an effect of 50% or more. This is one part of a sample in which strong results are shown more often than they occur.
# System: Trypanosoma brucei
# Test: Trypanosoma brucei 72 hour study
# Format: functional, organism-based
# Design: scale not given: in the data most compounds retested in dose-response had high values
smiles,measurement,setting,value
COc1ccccc1OCCNS(=O)(=O)N1CCOCC1,Percent Effect,"30 µM, 30.03 µM",-16.37%
O=C(NCCSCc1cccs1)C1CCCN(C(=O)N2CCCC2)C1 (configuration not stated),Percent Effect,"30 µM, 30.03 µM",-13.33%
O=C(NCCSCc1ccc(Br)s1)C1CCCN(c2cnccn2)C1 (configuration not stated),Percent Effect,"30 µM, 30.03 µM",-0.7253%
O=C(NCCSCc1ccc(Br)s1)C1CCCN(C(=O)c2cccs2)C1 (configuration not stated),Percent Effect,"30 µM, 30.03 µM",59.17%
COc1ccc(OCC(=O)NS(=O)(=O)c2ccc(Br)s2)cc1,Percent Effect,10 µM,-20.86%
Cc1ccc2c(n1)N(Cc1ccncc1)CCN(S(C)(=O)=O)C2.O=C(O)C(F)(F)F.O=C(O)C(F)(F)F,Percent Effect,"30 µM, 30.03 µM",-12.2%
COCCn1cc2c(n1)C(CNCc1ccsc1)OCC2.O=C(O)C(F)(F)F (configuration not stated),Percent Effect,"30.3 µM, […]",-36.05%
CCCN1CCC(NC(=O)c2ccc(F)cc2I)CC1,Percent Effect,"30 µM, 30.03 µM",80.53%
Cc1nc(C2(O)CCCNCC2)sc1CCOc1ccccc1F.Cl (configuration not stated),Percent Effect,"30.3 µM, […]",74.4%
Cc1ccc(S(=O)(=O)Nc2ccc(=O)n(C)c2)c(Br)c1,Percent Effect,"30.3 µM, […]",-36.73%
Cc1nc(C)c(C(=O)N2CCc3nc4c(C)csc4c(=O)n3CC2)s1.Cl,Percent Effect,"30.3 µM, […]",-52.81%
Cl.c1nnc(Nc2cncc(C3CCCN3)n2)s1 (configuration not stated),Percent Effect,"30.3 µM, […]",-8.347%
O=C(O)C(F)(F)F.O=C(c1cccs1)N1CCCC2(COCCN(c3cccnc3)C2)C1 (configuration not stated),Percent Effect,"30.3 µM, […]",-669.5%
CC1(C)CC(N(Cc2ccncc2)Cc2cccnc2)CC(C)(C)N1.O=C(O)CC(O)(CC(=O)O)C(=O)O,Percent Effect,"30.3 µM, […]",3.133%
CCOC(=O)C1CCCCN1Cc1c[nH]nc1-c1ccc(F)cc1F (configuration not stated),Percent Effect,"30.3 µM, […]",-2.201%
OC1(c2ccccc2F)CCN(Cc2ccccc2N2CCCC2)CC1,Percent Effect,"30.3 µM, […]",56.26%
CCOC(=O)C1CCCN(Cc2c[nH]nc2-c2cc3ccccc3o2)C1 (configuration not stated),Percent Effect,"30.3 µM, […]",15.89%
Cc1cc(C)c2cc(CNCC3CCCO3)c3nn(C)c(=O)n3c2c1 (configuration not stated),Percent Effect,"30.3 µM, […]",73.49%
COc1ccc2c(c1)c(-c1nc(C)ncc1CN)cn2C,Percent Effect,"30.3 µM, […]",-32.27%
CC(C)C1CN(c2cccc(C#N)n2)CCCN1Cc1ccc(F)cc1 (configuration not stated),Percent Effect,"30.3 µM, […]",99.78%
CC(=O)N(C)C1CCN(C(=O)c2cccc3c2ccn3C)CC1,Percent Effect,"30.3 µM, […]",1.635%
CCOCC1CN(C(=O)c2cnoc2C)Cc2cnn(C)c21.O=C(O)C(F)(F)F (configuration not stated),Percent Effect,"30.3 µM, […]",-5.791%
Cc1occc1C(=O)N1CCO[C@H]2[C@@H](Oc3ccccn3)CC[C@@H]21.O=C(O)C(F)(F)F,Percent Effect,"30 µM, 30.03 µM",26.48%
COc1cc(CCC(=O)N2CCC(c3cc4ncc(C)nc4[nH]3)C2)on1 (configuration not stated),Percent Effect,"30.3 µM, […]",31.83%
Cc1cc2ncc(CN(C)C)c(C3CCN(C)CC3)n2n1,Percent Effect,"30.3 µM, […]",99.05%
CNC(=O)[C@@H]1C[C@H]2CN(C(=O)c3ccco3)C[C@H]2N1C(C)C.O=C(O)C(F)(F)F,Percent Effect,"30.3 µM, […]",-12.88%
C/C(Cl)=C/CNC(=O)[C@H]1CC[C@]2(CC1)CN(C)C(=O)c1ccccc1O2,Percent Effect,"30.3 µM, […]",-12.03%
CC(C)c1nnc2n1CC(CNC/C=C/c1ccccc1)CC2 (configuration not stated),Percent Effect,"30 µM, 30.03 µM",7.913%
Cc1cc(N2C[C@H](C3CC3)[C@@H](N)C2)nc(N2CCCCC2)n1,Percent Effect,"30 µM, 30.03 µM",-8.75%
CN(CCc1ccccn1)C(=O)c1cccs1.Cl,Percent Effect,"30 µM, 30.03 µM",-41.89%
CCN1CCCC(O)(c2nc(C)c(CCOc3ccc(F)cc3)s2)CC1 (configuration not stated),Percent Effect,"30.3 µM, […]",-11.99%
Fc1cccc(CN2CCC3(CCCN3c3ncccn3)CC2)c1.O=C(O)C(F)(F)F,Percent Effect,"30.3 µM, […]",-16.3%
CCN(CC)S(=O)(=O)c1ccc(CNC(=O)N2CCCCCC2)cc1,Percent Effect,"30 µM, 30.03 µM",27.66%
Fc1cccc(-c2nccnc2C2CCCNC2)c1 (configuration not stated),Percent Effect,"30.3 µM, […]",-21.91%
CN(C)C(=O)[C@H]1C[C@H]2OCC[C@H]2N(Cc2ccc3ccccc3n2)C1.O=C(O)C(F)(F)F.O=C(O)C(F)(F)F,Percent Effect,"30.3 µM, […]",-111.9%
CCOc1ccc(CC(=O)N2CCN(c3nccn3CC)CC2)cc1.Cl,Percent Effect,"30.3 µM, […]",9.034%
COc1cccc(-c2noc(C3CCN(Cc4ccccc4F)C3)n2)c1.Cl (configuration not stated),Percent Effect,"30.3 µM, […]",-18.78%
CC(=O)N(Cc1ncc(C)o1)C1CCN(Cc2ccc(F)c(F)c2)C1 (configuration not stated),Percent Effect,"30 µM, 30.03 µM",-4.591%
O=C(CN1CCCC(c2ccn[nH]2)C1)Nc1nc2c(s1)CCC2 (configuration not stated),Percent Effect,"30.3 µM, […]",99.68%
Cc1nnc(NC(=O)CN2CCCC(c3ccn[nH]3)C2)s1 (configuration not stated),Percent Effect,"30.3 µM, […]",-16.15%
Cc1cc(C2CCCN(CC(=O)N3CCCc4ccccc43)C2)n[nH]1 (configuration not stated),Percent Effect,"30 µM, 30.03 µM",1.182%
Cc1cc(C2CCCN(CCCS(=O)(=O)c3ccccc3)C2)n[nH]1 (configuration not stated),Percent Effect,"30 µM, 30.03 µM",-28.48%
O=C(O)c1cccc(CN2CCCC(c3ccn[nH]3)C2)c1 (configuration not stated),Percent Effect,"30.3 µM, […]",-0.7278%
Cc1cc(C2CCCN(CC(=O)Nc3nc4c(s3)CCC4)C2)n[nH]1 (configuration not stated),Percent Effect,"30.3 µM, […]",99.45%
O=C(CN1CCCC(c2ccn[nH]2)C1)Nc1nc2c(s1)CCCC2 (configuration not stated),Percent Effect,"30.3 µM, […]",99.87%
O=C(CN1CCCC(c2ccn[nH]2)C1)N1CCCc2ccccc21 (configuration not stated),Percent Effect,"30 µM, 30.03 µM",-60.51%
O=C(CN1CCCC(c2ccn[nH]2)C1)Nc1nncs1 (configuration not stated),Percent Effect,"30.3 µM, […]",7.116%
Cc1cc(C2CCCN(CCS(=O)(=O)c3ccccc3)C2)n[nH]1 (configuration not stated),Percent Effect,"30.3 µM, […]",-11.09%
same,Percent Effect,"10 mM, 10 mM as filed; unlikely as a test dose",-44.58%
Cc1cc(C2CCCN(CC(=O)N3CCc4ccccc43)C2)n[nH]1 (configuration not stated),Percent Effect,"30 µM, 30.03 µM",-0.2301%
Cc1cc(C2CCCN(CCNS(=O)(=O)c3ccccc3)C2)n[nH]1 (configuration not stated),Percent Effect,"30.3 µM, […]",50.6%
same,Percent Effect,"10 mM, 10 mM as filed; unlikely as a test dose",-10.85%
